# Compound activity (PubChem)
# HSP90 inh = HSP90 refolding inhibition in rabbit reticulocyte lysate | AID 1789 | inhibition, % at 5.6 µM | 0.91% of 290,000 active | luciferase refolding luminescence, 3 h;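 active = inhibition above the screen-wide mean plus 3 SD, computed separately per campaign, cut at about 16% in these data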;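 note: 0% = DMSO wells and 100% = 60 µM geldanamycin wells; inhibitors lower the luminescence because luciferase stays unfolded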
# Platelet DG rel = modulates dense granule release in human platelets; human platelet-rich plasma, SFLLRN dense granule ATP release, luminescence; inhibition, %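 (compounds screened at 7.5 µM in platelet-rich plasma)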; 0.22% of 300,000 active;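 active = mean replicate score, as percent of positive control, at or above 50; inconclusive = mean below 50 but at least one replicate at or above 50; inactive = mean and every replicate below 50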
# HSF1 inhib = HSF1 inhibition; 0.77% of 300,000 active; activity change, negative = inhibition, % at 7.5 µM (by protocol); AID 2098; NIH3T3-HGL HSE-luciferase, MG132-induced, luminescence 8 h; stronger effect = lower value;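 active = more than half of replicate wells show activity change below -50%, luminescence cut by over half; inconclusive = some wells, but at most half, below -50%; inactive = no replicate well below -50%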;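 note: luciferase reports HSF-1 transcriptional activity via heat shock element; 0% = median of DMSO wells and -100% = zero luminescence signal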
# MPTP block = permeability transition pore inhibition; isolated mouse mitochondria, Ca2+ swelling absorbance, 30 min; inhibition, % at 10 µM; 1.4% of 360,000 active; AID 602449;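 active = inhibition of 50% or more, scaled per plate between neutral and stimulator controls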;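 note: 0% = DMSO wells given calcium and 100% = 1 mM EGTA wells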
# dFosB act = mouse delta FosB homodimer activation; P13346; purified delta FosB, TAMRA-CDK5 oligo fluorescence polarization; percent of positive-control signal above neutral wells; activation, % at 25 µM; 0.99% of 340,000 active;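 active = mean activation above about 17%, with every replicate also reaching it, limit read from the data, passing the limit was not always enough; inconclusive = only one of the two conditions met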
# Target sequence (P13346 whole entry, looked up): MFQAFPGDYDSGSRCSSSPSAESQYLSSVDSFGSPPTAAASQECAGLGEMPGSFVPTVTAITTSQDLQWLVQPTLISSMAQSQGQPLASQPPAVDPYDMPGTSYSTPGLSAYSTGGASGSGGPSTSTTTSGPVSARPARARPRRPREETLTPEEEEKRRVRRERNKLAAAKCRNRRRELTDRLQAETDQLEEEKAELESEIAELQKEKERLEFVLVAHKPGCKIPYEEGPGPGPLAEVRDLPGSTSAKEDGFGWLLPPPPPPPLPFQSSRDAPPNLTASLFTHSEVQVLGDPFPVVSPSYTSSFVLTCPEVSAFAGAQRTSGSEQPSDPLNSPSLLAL
# HSF1 activator = increases HSF-1 driven luciferase reporter signal; NIH3T3-HGL HSF-1 luciferase reporter, MG132, 8 h; 100% = twice DMSO control signal; activation, % at 9 µM; 1.7% of 300,000 active; AID 504408;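 active = mean replicate activation of at least 50% with a set share of replicates each reaching 50%; inconclusive = only one of those two conditions met; inactive = mean below 50% and too few replicates reaching it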;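 note: 0% = median of the neutral control wells and 100% = twice that signal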
# Numbers without * were called inactive; u = inconclusive; x = no result shown. This is a sample that favours compounds with a hit; in the whole collection about 4.9% have one here.
SMILES,HSP90 inh,Platelet DG rel,HSF1 inhib,MPTP block,dFosB act,HSF1 activator
O=C(COc1ccccc1)NCCSCc1ccccc1Cl,0.0,-0.9,39.5,-2.2,-2.5,69.8*
O=C(c1ccc(F)cc1)c1ccc(N2CCCCC2)cc1,3.6,1.3,31.1,1.3,-1.2,63.9*
Nc1ccc(NC(=O)CCN2CCOCC2)cc1,-0.2,-2.7,-11.6,-1.0,1.5,-11.0
Cc1[nH]c(=O)sc1C(=O)NCc1ccc([N+](=O)[O-])cc1,x,x,x,-2.2,x,x
CCc1ccc(C(=O)NC2CCCCC2)s1,-0.7,10.8,25.7,-1.5,-4.5,54.0*
COc1ccc(-c2[nH]ncc2/C=N/NC(=O)c2ccc(Br)cc2)c(OC)c1,1.8,u,-5.1,1.3,7.8,-9.1
Cc1cc(NC(=O)COc2coc(CN3CCN(c4ccccc4F)CC3)cc2=O)no1,x,-3.8,-74.6*,-2.1,-12.2,-80.1
C[C@H]1CN(CCc2ccccc2)C(=O)[C@@H]1CC(=O)Nc1ccc(Br)cc1,x,x,x,1.0,x,x
O=C(O)C1=NN(c2cc(Cl)c(S(=O)(=O)O)cc2Cl)C(=O)C1,x,x,x,-1.0,-13.2,x
O=c1c2c(nc3cc(-c4cccc(F)c4)[nH]n13)CCC2,0.4,-1.1,15.5,-1.7,-6.1,52.1*
O=C(COC(=O)C1CC2C=CC1C2)Nc1ccc2c(c1)OC(F)(F)O2 (stereo not drawn),2.4,6.2,87.5,26.1,-7.6,105.0*
COc1ccc(NC(=O)CSc2nnc(-c3cccs3)n2N)c(OC)c1,x,2.8,3.0,0.6,-4.0,0.7
COC(=O)c1cc(S(=O)(=O)N(C)C2CCCCC2)c[nH]1,-4.1,14.4,-0.1,-1.3,0.7,-5.1
COc1ccc(C2=Nc3ccccc3N(C(=O)c3ccc(C(F)(F)F)cc3)C2C(=O)NCc2ccccc2)cc1 (stereo not drawn),x,x,x,0.1,x,x
Nc1ccccc1Oc1ccc2ccccc2c1,-2.5,-4.1,-1.3,-0.4,-4.2,-1.1
O=C(Nc1ccc2oc(-c3ccccc3)nc2c1)C1CCCO1 (stereo not drawn),-2.0,8.4,23.6,-8.4,0.7,73.2*
COc1ccc2nc(/N=C\N(C)C)sc2c1,-3.4,4.6,9.0,0.3,1.1,14.7
COc1cc(CN2CCN(Cc3ccc(C(F)(F)F)cc3)CC2)cc(OC)c1OC,4.8,-2.7,-1.8,0.1,-10.4,4.7
Cc1ccc(-c2nc(NCCCO)c3ccccc3n2)cc1,-1.8,-8.4,-3.5,0.1,-27.1,-10.2
COc1ccc(C(=O)O/N=C(\N)c2ccc(OC)c(OC)c2)c(OC)c1,-1.2,5.0,25.1,-0.9,-19.4,34.3
Cc1ccc(NC(=S)N(C)N)cc1Cl,1.5,2.4,-9.2,1.7,2.0,-8.2
COc1ccc(-c2nc(C#N)c(N3CCCCC3)o2)cc1,-6.3,-7.9,20.3,2.2,-14.0,73.7*
Cc1ccc(C(=O)C=CC=Cc2ccccc2)cc1,x,x,x,0.1,x,x
CCS(=O)(=O)N1CCc2nc(-c3ccccc3)sc2C1,11.1,6.4,30.5,-0.7,-4.0,62.5*
Cc1nnnn1/C(=C\c1ccccc1)C(=O)OCC(=O)Nc1ccc(Cl)cc1F,x,-7.1,341.3,-1.8,-1.2,333.5*
SMILES,HSP90 inh,Platelet DG rel,HSF1 inhib,MPTP block,dFosB act,HSF1 activator
Cc1nc2ccccn2c1C(=O)CSc1ccccc1Cl,-2.0,-1.7,6.5,0.7,-20.8,23.5
Cc1csc2cc(-c3cccc([N+](=O)[O-])c3)c(-c3cccc([N+](=O)[O-])c3)c[n+]12,-0.2,-11.0,-3.6,-2.6,1.0,2.0
Cn1c(=O)oc2cc(S(=O)(=O)NC3CCN(Cc4ccccc4)CC3)ccc21,-4.7,52.1*,-10.4,1.0,-5.7,-6.5
O=C(COC(=O)C1CCN(S(=O)(=O)c2cccc3cccnc23)CC1)c1ccc([N+](=O)[O-])cc1,1.9,-20.4,60.9,-0.9,-7.0,107.2*
COc1ccccc1NC(=O)Nc1ccc(Cl)c(S(=O)(=O)Nc2ccccc2OC)c1,-0.6,21.4,10.6,-3.3,5.3,15.7
CCOc1cc(N2CCOCC2)c(OCC)cc1NC(=O)CCS(=O)(=O)c1ccc(Cl)cc1,-0.2,-7.5,57.8,0.0,-2.3,74.8*
COc1ccc(OCc2cc(C(=O)NC3CCOC(C)(C)C3)no2)c2ccccc12 (stereo not drawn),12.9,-14.8,48.9,-0.1,-11.5,93.1*
CCCCCCCCN1C(=O)[C@H](CC(=O)N2CCC(c3ccccc3)CC2)C[C@@]2(C(=O)OC)CCCCC=C12,x,x,x,-0.4,x,x
CC(=O)Nc1nc2cc3c(cc2s1)OCO3,6.1,3.6,11.3,0.2,0.1,11.3
O=C(NC(=C(Cl)Cl)S(=O)(=O)c1ccc(Cl)cc1)c1ccccc1,1.0,10.9,56.6,2.7,2.0,67.0*
Cc1cccc(C)c1NC(=O)C(CCc1ccccc1)n1c(=O)c(-c2ccccc2)nc2ccccc21 (stereo not drawn),x,x,x,10.5,x,x
Cc1cc2ccccc2nc1SCC(=O)N1c2ccccc2CC1C (stereo not drawn),3.1,67.4*,-4.1,0.2,0.5,1.9
c1ccc(-c2nnc(Cn3c4ccccc4c4nc5ccccc5nc43)o2)cc1,-3.3,x,x,-1.2,3.7,x
O=C(Nc1ccccc1N1CCCCC1)C1CCN(C(=O)c2ccc(Cl)cc2)CC1,x,-13.8,-67.5*,-1.2,-14.7,-74.7
COCc1cc(CN2CCCC(C(=O)Nc3ccc(-c4ccco4)cc3)C2)ccc1OC (stereo not drawn),-1.2,0.8,19.3,1.0,13.1,63.9*
COCCNC(=O)CSc1c2c(nc3ccc(Cl)cc13)CCCC2,0.0,0.2,51.2,0.5,-6.2,107.4*
Cc1ccc(OCc2cc(C(=O)N3CCN(C)C[C@@H]3c3ccccc3)no2)cc1C,-2.1,-5.3,27.4,0.8,2.0,55.9*
CCOC(=O)c1cn2nc(Oc3ccc(C#N)cc3)ccc2n1,1.0,2.9,0.7,0.5,-4.7,17.2
S=C(NCCc1ccccc1)NN=C1CCCCCC1,-3.6,-2.4,45.6,0.1,2.8,67.0*
O=C(COC(=O)c1ccccc1SCC(=O)N1CCCC1)NC1CCS(=O)(=O)C1 (stereo not drawn),x,1.3,-71.3*,-1.1,2.6,-78.0
COc1ccc(C(=O)/C=C/c2ccc(N3CCCCC3)c([N+](=O)[O-])c2)c(OC)c1,-0.3,-3.7,49.7,0.9,-5.7,67.8*
O=C(O)c1cc2cc(Cl)ccc2[nH]1,x,x,x,-1.1,0.7,x
CCOc1cc(N2CCOCC2)c(OCC)cc1NC(=O)COC(=O)CCOc1cc(C)ccc1C,x,0.9,2.8,0.3,-7.3,8.3
Cc1cc(=O)oc2cc(OCC(=O)N3CCC(C(N)=O)CC3)ccc12,-5.2,-1.8,-1.0,-1.6,-3.4,19.7
